Assay outcomes from PubChem.
Compounds with a hit are over-represented: about 19% of the library has one in this group of screens.
TDP1 inh = inhibitors of human tyrosyl-DNA phosphodiesterase TDP1; recombinant TDP1, AlphaScreen DNA substrate cleavage; Potency, µM (series often up to 130 µM), for the others: at the highest dose activity change, negative = inhibition, usual class: inhibitors; actives 0.28% (n = 350,000); AID 485290; note: nearly all actives have a fitted effect of over 40% in size
Target sequence (Q9NUW8 whole entry, looked up): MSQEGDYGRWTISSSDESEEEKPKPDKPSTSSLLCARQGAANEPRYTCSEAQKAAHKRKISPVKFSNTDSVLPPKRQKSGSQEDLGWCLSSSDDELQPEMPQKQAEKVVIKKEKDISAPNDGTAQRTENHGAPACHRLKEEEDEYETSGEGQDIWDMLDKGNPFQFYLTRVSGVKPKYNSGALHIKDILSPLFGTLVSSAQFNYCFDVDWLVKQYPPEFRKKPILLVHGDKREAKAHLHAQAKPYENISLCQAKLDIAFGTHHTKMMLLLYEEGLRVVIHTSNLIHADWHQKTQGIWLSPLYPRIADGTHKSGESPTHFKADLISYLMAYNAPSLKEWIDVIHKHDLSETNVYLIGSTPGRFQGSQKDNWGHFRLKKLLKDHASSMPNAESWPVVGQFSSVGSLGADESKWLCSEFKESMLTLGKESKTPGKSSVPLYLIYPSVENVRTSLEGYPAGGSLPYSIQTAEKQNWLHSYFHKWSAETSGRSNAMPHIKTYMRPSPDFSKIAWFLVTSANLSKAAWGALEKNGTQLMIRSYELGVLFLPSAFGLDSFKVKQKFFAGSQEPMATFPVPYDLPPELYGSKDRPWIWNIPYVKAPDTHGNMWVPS
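Recombinant human Tdp1 (E. coli-expressed, 1 nM final) preincubated with compounds 15 min at room temperature, then 5'-biotin/3'-phosphotyrosine-FITC DNA substrate (15 nM final) added for 5 min. AlphaScreen beads (10 ug/ml final) added 10 min; cleavage lowers signal.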
DT40 TDP1 CPT = growth inhibition of DT40 Tdp1-/-;hTDP1 cells with camptothecin (screen for TDP1 inhibitors) | chicken DT40 Tdp1-/-;hTDP1 cells + 20 nM CPT, ATP luminescence, 48 h | Potency, µM (series often up to 46.2 µM), without a hit: at the highest dose activity change, negative = growth inhibition, usual class: inhibitors | actives 12% (n = 420,000) | AID 686979; note: nearly all actives have a fitted effect of over 55% in size
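Chicken DT40 Tdp1-/- cells complemented with human TDP1, 400 cells/well, exposed to compounds plus 20 nM camptothecin for at least 48 h at 37 C; viability read as ATP content by CellTiter-Glo luminescence.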
TDP1 cell noCPT = qHTS for Inhibitors of human tyrosyl-DNA phosphodiesterase 1 (TDP1): qHTS in cells in absence of CPT | DT40 Tdp1-/- hTDP1 cells, no CPT, ATP luminescence, 48 h | Potency, µM (series often up to 46.2 µM), for inactives: at the highest dose activity change, negative = growth inhibition, hits mostly inhibitors | actives 15% (n = 420,000); note: nearly all actives have a fitted effect of over 55% in size
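Camptothecin absent (DMSO only). Human TDP1-complemented DT40 knockout cells, 400 cells/well, 37 °C for minimum 48 hr; ATP measured via CellTiter-Glo, 30 min dark incubation, luminescence.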
RORgamma inh = inhibitors of mouse ROR gamma transcriptional activity | P51450 | actives 5.4% (n = 310,000) | Drosophila S2 Gal4-RORgamma UAS-luciferase reporter, 20 h | Potency, µM (doses to about 53.6 µM), for the others: top-dose activity change, negative = inhibition, most hits filed as inhibitors; note: nearly all actives have a fitted effect of over 60% in size
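Luminescence from a UAS-regulated Photinus luciferase reporter in stably transfected Drosophila Schneider cells is measured; decreased signal marks ROR gamma inhibition. Fusion expression is induced by 700 uM copper sulfate for 20 hr.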
Gal4-VP16 FLuc = inhibits Gal4-VP16 luciferase reporter, ROR gamma counter-screen; Drosophila S2 Gal4-VP16 UAS-luciferase, luminescence, 20 h; Potency, µM (doses to about 53.6 µM), inactives show at the highest dose activity, negative = inhibition, hits mostly inhibitors; actives 3.5% (n = 310,000); AID 2546;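 note: Gal4-VP16 expression switched on by copper sulfate through the metallothionein promoter; nearly all actives have a fitted effect of over 50% in size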
The depositor's hits bear a star; ? = inconclusive; nt = no result given; ! = not active in a repeat; [ ] = remark or other dose. Calls come from the whole dose curve; as a rule, active = well fitted curve in the direction sought with a large enough effect; inconclusive = small, poorly fitted or top-dose-only effect, or another doubt; inactive = no such curve, though single readings can be large; an effect the other way counts as inactive or inconclusive. % is set by controls: 0 for no effect and ±100 for the full control effect; potency is the fitted concentration of half-maximal effect.

SMILES	TDP1 inh	DT40 TDP1 CPT	TDP1 cell noCPT	RORgamma inh	Gal4-VP16 FLuc
CCc1ccc(OCC(=O)NC(=S)Nc2cccc(CO)c2)c(Br)c1	5%	-26%	-22%	11µM*	10µM*
Cc1ccc(C(=O)Nc2nc(-c3ccccn3)cs2)cc1S(=O)(=O)N1CCOCC1	4%	1.3µM*	0.73µM*	nt	nt
O=C(CSc1ccncc1)Nc1ccc(S(=O)(=O)Nc2nccs2)cc1	nt	17%	-2%	-11%	6%
COc1ccc(Cl)cc1NC(=O)CSc1ccc2nnc(CCNS(=O)(=O)c3ccccc3)n2n1	8%	18µM*	?	nt	nt
COC(=O)[C@]12CCCCC=C1N(CCC1=CCCCC1)C(=O)[C@H](CC(=O)NCc1cccs1)C2	nt	?	16µM*	nt	nt
Cc1ccc(C)c(N2CCN(c3nc4ccccc4n4c(C)nnc34)CC2)c1	0%	0%	-4%	nt	nt
OC(CCCN1CCCCC1)(c1ccccc1)c1ccc(C(F)(F)F)cc1 (stereo not given)	nt	?	18µM*	nt	nt
CCCN1C2=NCCN2c2cc(C)c(C)cc21	2%	-27%	23µM*	?	-1%
CC(=O)Nc1cccc(C(=O)/C=C/c2ccc(F)cc2)c1	-5%	2.3µM*	4.6µM*	13µM*	?
CC1CCCCC1NC(=O)CCC(=O)N1CCOc2ccc(Cl)cc21 (stereo not given)	0%	-19%	16%	43%	-9%
O=C(Nc1ccc(Cl)cc1)Nc1ccccc1NS(=O)(=O)c1cccs1	3%	-4%	-29%	1%	-4%
Cc1ccc(C#N)c(SCc2nnc(-c3ccc(Cl)cc3)o2)n1	3%	?	?	3.5µM*	?
CC(C)CC(/C(O)=C(\C#N)c1nc2ccccc2[nH]1)N1C(=O)c2ccccc2C1=O (stereo not given)	9%	-17%	-23%	7.9µM*	20µM*
Cn1cc(SCC(=O)N2CCOCC2)c2ccccc21	7%	15%	-9%	-24%	2%
Cc1cc(OCC(=O)N2CCN(c3ccccc3)CC2)c2c(C)c(C)c(=O)oc2c1	0%	-9%	23%	-11%	-13%
COc1ccc(-n2nc(C(=O)N3CCCCC3)c3c4ccccc4n(C)c3c2=O)cc1Cl	2%	4.1µM*	16µM*	nt	nt
CC(C)(CN1CCC(Cc2ccccc2)CC1)NS(=O)(=O)c1ccccc1	nt	21µM*	?	29%	-12%
Cc1ccc2nc(SCC(=O)Nc3cc(C(F)(F)F)ccc3N3CCOCC3)[nH]c2c1	4%	0.82µM*	0.82µM*	16%	-20%
COc1cc(SC)ccc1C(=O)NCc1ccc(C)cc1	4%	16µM*	?	38%	-1%
CC(C)c1[nH]nc2c1C(C1C=CCCC1)C(C#N)=C(N)O2 (stereo not given)	9%	16µM*	13µM*	?	-2%
Cc1ccc(C(=O)Nc2cccc(N3C(=O)C4CCC(C)CC4C3=O)c2)cc1 (stereo not given)	2%[56.1 µM]	-2%	-22%	-19%	1%
O=C(CN1C(=O)c2ccccc2S1(=O)=O)Nc1ccc(S(=O)(=O)N2CCCCCC2)cc1	1%	-22%	2%	4%	-2%
CC(=O)Nc1ccn(C2COC(COC(=O)c3ccccc3)O2)c(=O)n1 (stereo not given)	nt	0.84µM*	1.5µM*	nt	nt
COc1ccc(OCCn2c(C(C)Oc3ccccc3)nc3ccccc32)cc1 (stereo not given)	6%	?	?	nt	nt
CCN(c1ccccc1)S(=O)(=O)c1ccc(Cl)c(NC(=O)COC(=O)c2ccc[nH]c2=O)c1	nt	5%	-5%	10%	7%
SMILES	TDP1 inh	DT40 TDP1 CPT	TDP1 cell noCPT	RORgamma inh	Gal4-VP16 FLuc
CN(C)c1ccc(O)c2c1CC1CC3[C@@H](N(C)C)C(=O)C(C(N)=O)C(=O)[C@]3(O)C(=O)C1C2=O (stereo not given in full)	nt	6.5µM*	4.1µM*	nt	nt
COc1cc(/C=N/NC(=O)c2sc3nc(C)cc(C)c3c2N)ccc1O	nt	?	3.3µM*	0%	2%
O=C1C2C3CCC(O3)C2C(=O)N1c1cccc(O)c1 (stereo not given)	nt	-1%	22%	-11%	-3%
Cc1ccc(C)c(N2CCN(C(=O)c3ccc(Cl)c(NC4=NC5CS(=O)(=O)CC5S4)c3)CC2)c1 (stereo not given)	7%	?	?	8%	-7%
O=C(NCc1cccc(Cl)c1)c1cc(COc2ccc3ncccc3c2)on1	0%	16µM*	21µM*	-71%	10µM*
COc1ccccc1/C=C1/SC(=S)N(CCC(=O)Nc2cccnc2)C1=O	3%	?	?	22%	-8%
COC(=O)Cc1ccc(NC(=S)NCc2cccc(OC)c2)cc1	3%	-1%	?	13µM*	8%[10 µM]
N#CCCN(Cc1ccccc1)C(C(=O)NC1CCCCC1)C1CC1 (stereo not given)	nt	16µM*	15µM*	nt	nt
CCC(=O)Nc1sc2c(c1C(=O)Nc1ccc(Br)cc1)CCCCC2	-6%[12.3 µM]	?	21µM*	nt	nt
COC(=O)c1cc(OC)c(OC)cc1NC(=O)c1ccco1	3%	?	?	4%	-11%
CC1CCN(S(=O)(=O)c2nnc(NC(=O)c3cccc(Cl)c3)s2)CC1	5%	13µM*	21µM*	38%	-10%
CC(=O)NNC(=O)CN1C(=O)/C(=C/c2ccccc2)SC1=S	-4%	-9%	18%	?	?
Cc1cc2c(C)nc(Cc3ccccc3)nc2o1	5%	-12%	-19%	34%	0%
COc1cccc(C(=O)NCCS(=O)(=O)NC(C)CCc2ccccc2)c1 (stereo not given)	nt	?	6.5µM*	nt	nt
O=C(c1ccco1)N(CC1CCCO1)c1nc(-c2ccccc2)cs1 (stereo not given)	1%	?	23µM*	4%	6%
CCOc1ccc(NC(=S)NC(=O)c2c(Br)cnn2C)c([N+](=O)[O-])c1	8%	21µM*	23µM*	?	-1%
O=C(ONC1=NCCCCC1)c1ccc(Cl)cc1	7%	21µM*	15µM*	?	?
COc1cccc(/C=N/N2CCN(C3c4ccccc4-c4ccccc43)CC2)c1O	6%	?	16µM*	17%	-3%
C/C(=N/Nc1ccc(C)cc1)C1(C)N(O)C(C)(C)C(c2ccco2)=[N+]1[O-] (stereo not given)	5%	-13%	1%	9%	-9%[10 µM]
COc1ccccc1N1CCN(C(=O)C2CCN(C(=O)c3ccc(C(C)(C)C)cc3)CC2)CC1	4%	?	?	?	-2%
Cc1cc(C)c(NC(=O)CSc2nccn2-c2cccc(Cl)c2)c(C)c1	5%	?	?	nt	nt
CCn1cc(C(=O)N2CCc3ccccc32)c(=O)c2cc(S(=O)(=O)N3CCCCCC3)ccc21	6%	-20%	-11%	-5%	-1%
